Laboratory results reported in PubChem BioAssay (EPA / NIEHS).
Results filed as inconclusive are left out. Calls of active or inactive are those of the source. The calls were made as follows: active = hit-call score of the fitted dose curve at least 0.9, where 1 is the maximum; inconclusive = response in the unintended direction; inactive = score below 0.9.

Columns and labels:
[1] = target: rat Peripheral-type Benzodiazepine Receptor (PBR), Tspo (gene 24230) (UniProt P16257); test: NVS_MP_rPBR: NovaScreen (NVS) Membrane Protein Assay for rat Peripheral-type Benzodiazepine Receptor (PBR) (AID 2283335)
Summary of the method: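 Single-concentration duplicate screening at 25 uM preceded concentration-series retesting of actives. Binding of a specific radioligand to rat kidney membrane PBR was read by filtration radiodetection after 1 h, with plate-wise positive and negative controls.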

[2] = target: Estrogen receptor (Homo sapiens) (UniProt P03372); test: OT_ER_ERaERa_1440: Odyssey Thera (OT) 24-hour HEK293T Protein-Complementation Assay for Estrogen Receptor-alpha/-alpha Homodimer (AID 2283349);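 also: hits raise fluorescence above DMSO for agonists and antagonists alike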
Summary of the method: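 Cells (HEK293T) carrying the fragment-tagged ERα LBD (aa 310-547) pair are treated with chemical for 24 hours. Nuclear and/or cytoplasmic fluorescence is then quantified on a laser scanning cytometer. Activity is scored as signal gain against DMSO.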

[3] = target: Estrogen receptor (Homo sapiens) (UniProt P03372); test: OT_ER_ERaERa_0480: Odyssey Thera (OT) 8-hour HEK293T Protein-Complementation Assay for Estrogen Receptor-alpha/-alpha Homodimer (AID 2283351);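 also: rise in fluorescence from reassembled reporter fragments on ERα LBD homodimer in nucleus or whole cell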
Summary of the method: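 Read-out: fluorescence intensity rise relative to DMSO, nuclear for agonists, nuclear plus cytoplasmic for antagonists. Construct is the ERα LBD (aa 310-547) homodimer fragment-complementation pair, stably expressed in HEK293T; exposure 8 h.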

[4] = target: human Constitutive Androstane Receptor (CAR), NR1I3 (gene 9970) (UniProt Q14994); test: NVS_NR_hCAR_Antagonist: NovaScreen (NVS) Nuclear Receptor Binding Assay for human Constitutive Androstane Receptor Antagonism (CAR) (AID 2283344)
Summary of the method: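 Single 25 uM duplicate primary screen, with concentration-series follow-up on actives. Cell-free binding format run in antagonist mode, TR-FRET signal taken 1 h post-dose; activity is signal loss relative to DMSO.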

[5] = target: chimpanzee Androgen Receptor (AR), AR (gene 747460) (UniProt O97775); test: NVS_NR_cAR: NovaScreen (NVS) Nuclear Receptor Binding Assay for chimpanzee Androgen Receptor (AR) (AID 2283346);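 also: radioligand displacement from AR measured by scintillation counting in a cell-free assay; a loss of bound radioligand signal versus DMSO counts as binding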
Summary of the method: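 Radioligand binding to chimpanzee AR expressed in Sf9/Sf21 cells, cell-free, measured 72 h after dosing by lysate-based scintillation counting. Loss of signal vs DMSO; initial duplicate screen at 25 uM, actives retested in concentration series.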

[6] = target: Estrogen receptor (Homo sapiens) + Estrogen receptor beta (Homo sapiens) (UniProt P03372+Q92731); test: OT_ER_ERaERb_0480: Odyssey Thera (OT) 8-hour HEK293T Protein-Complementation Assay for Estrogen Receptor-alpha/-beta Heterodimer (AID 2283352)
Summary of the method: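 Increase in mean fluorescence intensity, measured by laser scanning plate cytometry, reported ER-alpha/ER-beta LBD complementation in HEK293T cells after 8 h chemical exposure. DMSO served as baseline; basal signal is low, punctate and cytoplasmic.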

NCBI gene 100848466 = test: NVS_NR_bPR: NovaScreen (NVS) Nuclear Receptor Binding Assay for bovine Progextron Receptor (PR) (AID 2283343);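 also: actives lower bound radioligand signal below DMSO meaning displacement of the label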
Summary of the method: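 Scintillation counts of bound radioligand were read 18 hours after chemical addition to membranes extracted from bovine uterus. Displacement was scored as loss of signal relative to DMSO controls. Screening began at 25 uM in duplicate.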

[7] = target: bovine Estrogen Receptor (ER), ESR1 (gene 407238) (UniProt P49884); test: NVS_NR_bER: NovaScreen (NVS) Nuclear Receptor Binding Assay for bovine Estrogen Receptor (ER) (AID 2283345);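 also: actives lower the bound radioligand count which means they displace the ER ligand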
Summary of the method: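 Bovine uterine membranes; tritiated or iodinated radioligand; competitive displacement; 18 h; scintillation read; DMSO negative control; 25 uM duplicates, then concentration series for actives.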

[8] = target: Estrogen receptor (Homo sapiens) (UniProt P03372); test: NVS_NR_hER: NovaScreen (NVS) Nuclear Receptor Binding Assay for human Estrogen Receptor (ER) (AID 2283348)
Summary of the method: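 MCF7-derived receptor extract, radiolabelled ligand, competitive displacement. Read: scintillation counts at 18 h. DMSO = negative control/baseline. Primary 25 uM duplicate; follow-up concentration–response.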

[9] = NVS_IC_rCaBTZCHL: NovaScreen (NVS) Ion Channel Assay for Calcium Channel, Type L, Benzothiazepine Site (CaBTZCHL) (AID 2283337)
Summary of the method: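 Rat cortical membrane preparation, cell-free. Radioligand displaced by test chemical; 1.5 h incubation; filtration, scintillation count. DMSO = negative control/baseline. Primary: duplicate, 25 uM; secondary: concentration series.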

[10] = target: rat Gamma-Aminobutyric Acid Type A Receptor BDZ, alpha 6 site (GABARa6), Gabra6 (gene 29708) (UniProt P30191); test: NVS_LGIC_rGABARa6: NovaScreen (NVS) Ligand-Gated Ion Channel Assay for rat Gamma-Aminobutyric Acid Type A Receptor BDZ, alpha 6 site (GABARa6) (AID 2283339)
Summary of the method: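 Actives from a 25 uM duplicate screen were retested in concentration series (max 50 uM). Specific radioligand displacement from rat cerebellar membranes was counted by filter-based scintillation at 1 h; DMSO served as baseline.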

[11] = target: rat Glutamate, MK-801 Agonist Site (GluNMDA_MK801), Grin1 (gene 24408) (UniProt P35439); test: NVS_LGIC_rGluNMDA_MK801_Agonist: NovaScreen (NVS) Ligand-Gated Ion Channel Assay for rat Glutamate, MK-801 Agonist Site (GluNMDA_MK801) (AID 2283340)
Summary of the method: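 Rat forebrain membrane preparation; MK-801-site radioligand binding read by filtration and scintillation after 1.5 h. Single-point 25 uM duplicate screen, followed by singleton concentration series to 50 uM max; DMSO baseline.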

[12] = target: Bile acid receptor (Homo sapiens) (UniProt Q96RI1); test: NVS_NR_hFXR_Antagonist: NovaScreen (NVS) Nuclear Receptor Binding Assay for human Farnesoid X Receptor Antagonism (FXR) (AID 2283350)
Summary of the method: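 Antagonist-format time-resolved FRET binding assay with extracted human receptor protein, read 1 hour after compound addition. Compounds first screened at 25 uM in duplicate, then actives tested in concentration series, with loss of signal relative to DMSO.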

[13] = target: Androgen Receptor/SRC-1 Co-activator, AR (gene 367) (UniProt P10275); test: OT_AR_ARSRC1_0960: Odyssey Thera (OT) 16-hour HEK293T Protein-Complementation Assay for Androgen Receptor/SRC-1 Co-activator (AID 2283353);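 also: actives raise the signal above DMSO so potency reflects increased AR and SRC-1 complex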
Summary of the method: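 Readout: 488 nm nuclear-to-cytoplasmic fluorescence ratio from imaging of at least 400 cells per image, 16 h post-dose. Reporter is Venus YFP complementation between AR and SRC-1 fusions, stably expressed in HEK293T; activity scored upward relative to DMSO.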

[14] = target: Androgen Receptor/SRC-1 Co-activator, AR (gene 367) (UniProt P10275); test: OT_AR_ARSRC1_0480: Odyssey Thera (OT) 8-hour HEK293T Protein-Complementation Assay for Androgen Receptor/SRC-1 Co-activator (AID 2283354);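 also: hits raise the complementation signal above DMSO so AC50 marks enhancers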
Summary of the method: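 Split-Venus PCA, stable HEK293T, AR/SRC-1 fusions; 8 h exposure. Readout: 488nm N/C fluorescence ratio, ≥400 cells/image; fitted upward vs DMSO baseline.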

[15] = target: rat Mineralocorticoid Receptor (MR), Nr3c2 (gene 25672) (UniProt P22199); test: NVS_NR_rMR: NovaScreen (NVS) Nuclear Receptor Binding Assay for rat Mineralocorticoid Receptor (MR) (AID 2283355)
Summary of the method: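 Radioligand displacement, scintillation readout; tissue source adrenalectomized rat brain supernatant. Read 24 h post-dose. Screened in duplicate at 25 uM, DMSO negative control, controls on every plate; actives re-run in concentration series.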

[16] = target: Bile acid receptor (Homo sapiens) (UniProt Q96RI1); test: NVS_NR_hFXR_Agonist: NovaScreen (NVS) Nuclear Receptor Binding Assay for human Farnesoid X Receptor Agonism (FXR) (AID 2283347)
Summary of the method: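 Agonist-mode FXR assay read by time-resolved FRET 1 h after compound addition, using isolated human receptor protein without cells. Duplicate 25 uM single-point primary screen, concentration series for confirmed actives; DMSO as baseline.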

Measured: AC50

Sequence of human Constitutive Androstane Receptor (CAR), NR1I3 (gene 9970) (Q14994 whole entry, looked up): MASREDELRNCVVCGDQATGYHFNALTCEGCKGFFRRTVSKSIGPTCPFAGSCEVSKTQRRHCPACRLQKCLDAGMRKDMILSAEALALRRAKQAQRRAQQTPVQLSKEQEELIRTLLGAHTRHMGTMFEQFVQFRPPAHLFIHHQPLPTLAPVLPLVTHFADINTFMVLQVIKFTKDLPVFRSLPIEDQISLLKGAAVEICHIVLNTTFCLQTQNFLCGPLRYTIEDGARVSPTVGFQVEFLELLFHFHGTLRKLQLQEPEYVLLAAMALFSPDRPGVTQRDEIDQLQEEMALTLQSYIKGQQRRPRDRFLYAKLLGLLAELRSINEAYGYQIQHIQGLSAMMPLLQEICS
Sequence of rat Peripheral-type Benzodiazepine Receptor (PBR), Tspo (gene 24230) (P16257 whole entry, looked up): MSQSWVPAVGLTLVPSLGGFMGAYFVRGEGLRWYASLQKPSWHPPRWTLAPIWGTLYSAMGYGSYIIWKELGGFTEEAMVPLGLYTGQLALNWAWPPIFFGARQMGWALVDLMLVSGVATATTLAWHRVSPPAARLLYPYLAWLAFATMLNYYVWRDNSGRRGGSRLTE
Sequence of Androgen Receptor/SRC-1 Co-activator, AR (gene 367) (P10275 whole entry, looked up, the tested form may be a part): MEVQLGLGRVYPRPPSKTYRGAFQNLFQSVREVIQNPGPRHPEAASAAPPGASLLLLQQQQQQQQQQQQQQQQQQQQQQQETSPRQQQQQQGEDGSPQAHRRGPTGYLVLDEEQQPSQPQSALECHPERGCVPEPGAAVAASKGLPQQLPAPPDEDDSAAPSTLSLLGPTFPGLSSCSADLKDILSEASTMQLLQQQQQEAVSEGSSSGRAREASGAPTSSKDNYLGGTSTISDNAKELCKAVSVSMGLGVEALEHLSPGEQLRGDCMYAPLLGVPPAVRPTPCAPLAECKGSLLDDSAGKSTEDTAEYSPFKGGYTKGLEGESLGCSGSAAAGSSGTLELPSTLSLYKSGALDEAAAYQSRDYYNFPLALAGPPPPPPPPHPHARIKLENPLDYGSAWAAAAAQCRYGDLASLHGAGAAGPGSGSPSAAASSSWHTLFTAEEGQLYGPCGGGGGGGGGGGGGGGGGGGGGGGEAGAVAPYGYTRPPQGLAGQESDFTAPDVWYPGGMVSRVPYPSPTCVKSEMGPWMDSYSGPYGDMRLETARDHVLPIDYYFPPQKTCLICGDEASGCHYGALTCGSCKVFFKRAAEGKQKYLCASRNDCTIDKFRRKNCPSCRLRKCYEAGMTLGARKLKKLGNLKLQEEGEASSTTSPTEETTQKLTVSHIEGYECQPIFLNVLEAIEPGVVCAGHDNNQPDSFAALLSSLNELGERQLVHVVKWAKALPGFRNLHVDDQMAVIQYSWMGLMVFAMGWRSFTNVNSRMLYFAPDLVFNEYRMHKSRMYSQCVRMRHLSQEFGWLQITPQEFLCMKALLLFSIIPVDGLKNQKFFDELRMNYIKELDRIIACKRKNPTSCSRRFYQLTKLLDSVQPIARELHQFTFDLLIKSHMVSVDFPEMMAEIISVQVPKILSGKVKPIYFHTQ
Sequence of rat Mineralocorticoid Receptor (MR), Nr3c2 (gene 25672) (P22199 whole entry, looked up): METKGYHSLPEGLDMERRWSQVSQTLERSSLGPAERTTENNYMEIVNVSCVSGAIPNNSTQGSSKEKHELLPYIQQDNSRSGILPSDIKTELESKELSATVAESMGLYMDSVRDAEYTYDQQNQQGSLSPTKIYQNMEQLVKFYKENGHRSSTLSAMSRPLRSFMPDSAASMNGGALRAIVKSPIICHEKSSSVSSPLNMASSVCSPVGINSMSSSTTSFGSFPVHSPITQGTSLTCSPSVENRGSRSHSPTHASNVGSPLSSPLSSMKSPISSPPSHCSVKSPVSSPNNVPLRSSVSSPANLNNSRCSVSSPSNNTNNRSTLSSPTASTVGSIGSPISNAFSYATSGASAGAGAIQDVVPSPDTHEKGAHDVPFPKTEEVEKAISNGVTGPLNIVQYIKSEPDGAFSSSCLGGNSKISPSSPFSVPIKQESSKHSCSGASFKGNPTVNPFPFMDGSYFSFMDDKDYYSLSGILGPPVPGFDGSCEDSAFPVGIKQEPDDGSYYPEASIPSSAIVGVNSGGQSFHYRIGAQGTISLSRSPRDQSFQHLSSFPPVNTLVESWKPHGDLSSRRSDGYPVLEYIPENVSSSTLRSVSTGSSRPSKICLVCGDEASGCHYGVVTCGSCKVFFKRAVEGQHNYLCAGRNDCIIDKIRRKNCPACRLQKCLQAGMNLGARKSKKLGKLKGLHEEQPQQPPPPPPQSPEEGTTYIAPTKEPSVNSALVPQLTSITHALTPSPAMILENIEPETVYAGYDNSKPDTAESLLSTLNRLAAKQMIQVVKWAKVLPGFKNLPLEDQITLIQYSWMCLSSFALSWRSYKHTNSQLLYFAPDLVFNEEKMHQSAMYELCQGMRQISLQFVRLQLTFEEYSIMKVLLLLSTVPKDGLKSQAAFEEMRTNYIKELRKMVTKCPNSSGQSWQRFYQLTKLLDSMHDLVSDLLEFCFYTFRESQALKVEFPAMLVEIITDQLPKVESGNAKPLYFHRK
Sequence of bovine Estrogen Receptor (ER), ESR1 (gene 407238) (P49884 whole entry, looked up): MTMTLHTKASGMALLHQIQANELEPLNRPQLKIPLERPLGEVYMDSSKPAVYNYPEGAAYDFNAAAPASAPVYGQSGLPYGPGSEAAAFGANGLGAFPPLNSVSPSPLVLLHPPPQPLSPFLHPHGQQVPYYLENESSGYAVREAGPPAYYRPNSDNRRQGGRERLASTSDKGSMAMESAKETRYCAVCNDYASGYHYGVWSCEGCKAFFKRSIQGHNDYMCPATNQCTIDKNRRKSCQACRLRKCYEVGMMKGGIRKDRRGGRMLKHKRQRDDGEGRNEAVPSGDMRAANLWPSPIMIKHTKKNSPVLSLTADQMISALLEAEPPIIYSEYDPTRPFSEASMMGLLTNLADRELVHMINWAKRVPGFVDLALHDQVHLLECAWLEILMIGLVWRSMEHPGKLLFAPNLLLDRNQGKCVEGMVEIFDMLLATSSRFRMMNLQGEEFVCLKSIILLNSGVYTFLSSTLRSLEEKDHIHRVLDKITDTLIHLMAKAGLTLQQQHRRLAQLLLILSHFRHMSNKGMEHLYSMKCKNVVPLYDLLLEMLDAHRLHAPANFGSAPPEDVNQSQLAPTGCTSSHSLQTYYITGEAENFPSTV
Sequence of Bile acid receptor (Homo sapiens) (Q96RI1 whole entry, looked up): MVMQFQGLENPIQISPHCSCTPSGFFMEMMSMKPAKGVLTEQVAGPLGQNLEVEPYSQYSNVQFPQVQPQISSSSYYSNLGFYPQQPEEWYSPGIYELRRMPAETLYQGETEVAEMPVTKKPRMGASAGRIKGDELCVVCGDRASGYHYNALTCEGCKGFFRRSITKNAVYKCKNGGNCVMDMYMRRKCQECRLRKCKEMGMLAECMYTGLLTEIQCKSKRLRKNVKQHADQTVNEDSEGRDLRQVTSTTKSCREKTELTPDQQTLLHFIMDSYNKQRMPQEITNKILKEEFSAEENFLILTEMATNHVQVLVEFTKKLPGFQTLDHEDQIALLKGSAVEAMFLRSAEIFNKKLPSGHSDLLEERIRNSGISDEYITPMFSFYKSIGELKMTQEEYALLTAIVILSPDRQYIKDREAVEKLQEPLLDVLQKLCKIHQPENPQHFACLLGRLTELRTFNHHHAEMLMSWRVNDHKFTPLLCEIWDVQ
Sequence of chimpanzee Androgen Receptor (AR), AR (gene 747460) (O97775 whole entry, looked up): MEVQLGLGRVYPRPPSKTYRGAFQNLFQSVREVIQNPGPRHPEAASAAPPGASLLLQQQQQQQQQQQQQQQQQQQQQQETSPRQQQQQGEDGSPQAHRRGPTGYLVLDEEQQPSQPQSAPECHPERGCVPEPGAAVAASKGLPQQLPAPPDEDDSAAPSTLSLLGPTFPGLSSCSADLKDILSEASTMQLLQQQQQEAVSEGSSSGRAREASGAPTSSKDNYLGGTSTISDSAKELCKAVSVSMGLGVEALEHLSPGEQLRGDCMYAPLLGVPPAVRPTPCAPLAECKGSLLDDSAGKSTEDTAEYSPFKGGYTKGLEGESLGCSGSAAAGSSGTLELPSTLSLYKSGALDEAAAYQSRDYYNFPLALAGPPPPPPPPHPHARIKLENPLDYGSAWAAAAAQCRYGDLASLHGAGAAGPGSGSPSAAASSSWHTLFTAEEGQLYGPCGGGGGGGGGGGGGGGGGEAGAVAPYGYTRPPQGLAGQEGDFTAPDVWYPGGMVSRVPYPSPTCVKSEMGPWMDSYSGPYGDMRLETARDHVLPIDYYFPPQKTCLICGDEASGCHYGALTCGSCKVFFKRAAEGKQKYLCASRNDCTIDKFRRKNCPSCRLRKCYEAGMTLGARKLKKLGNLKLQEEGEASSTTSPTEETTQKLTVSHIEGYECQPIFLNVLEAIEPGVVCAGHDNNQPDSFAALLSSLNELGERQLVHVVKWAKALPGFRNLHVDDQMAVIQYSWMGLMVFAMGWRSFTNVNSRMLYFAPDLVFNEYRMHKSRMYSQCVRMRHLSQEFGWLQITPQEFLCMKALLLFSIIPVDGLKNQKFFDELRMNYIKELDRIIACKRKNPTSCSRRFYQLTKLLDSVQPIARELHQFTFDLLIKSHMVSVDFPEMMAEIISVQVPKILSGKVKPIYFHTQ
Sequence of Estrogen receptor (Homo sapiens) (P03372 whole entry, looked up, the tested form may be a part): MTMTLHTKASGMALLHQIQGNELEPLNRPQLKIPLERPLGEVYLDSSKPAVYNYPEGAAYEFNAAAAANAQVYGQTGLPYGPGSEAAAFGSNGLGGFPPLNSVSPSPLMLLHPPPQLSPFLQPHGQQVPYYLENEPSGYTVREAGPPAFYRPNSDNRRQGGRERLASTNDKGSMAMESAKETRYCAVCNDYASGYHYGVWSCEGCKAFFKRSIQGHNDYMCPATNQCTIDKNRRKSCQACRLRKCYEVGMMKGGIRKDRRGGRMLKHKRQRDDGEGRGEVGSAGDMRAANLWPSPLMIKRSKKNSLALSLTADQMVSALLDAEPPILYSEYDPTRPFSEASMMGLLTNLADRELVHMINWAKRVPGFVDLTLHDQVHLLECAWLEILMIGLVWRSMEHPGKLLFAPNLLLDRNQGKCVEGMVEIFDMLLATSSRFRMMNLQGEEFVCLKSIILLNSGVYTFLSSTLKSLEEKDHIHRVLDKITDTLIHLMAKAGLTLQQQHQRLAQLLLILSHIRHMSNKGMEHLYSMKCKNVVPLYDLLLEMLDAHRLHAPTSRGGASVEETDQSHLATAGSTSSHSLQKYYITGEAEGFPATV

CCOP(=S)(OCC)Oc1nc(Cl)n(C(C)C)n1
active: [1] 12.9 µM
inactive: [2] | [3]

CCN(CC)C(=O)C(C)Oc1cccc2ccccc12 (stereo not given)
inactive: [2] | [3] | [6]
active: [1] 0.125 µM | [4] 34.2 µM | [5] 11.5 µM

CC(C)=CC1C(C(=O)OCc2coc(Cc3ccccc3)c2)C1(C)C (stereo not given)
inactive: [1] | [4] | [7] | [8] | [2] | [3]
active: NCBI gene 100848466 25 µM

CCCCC(O)(Cn1cncn1)c1ccc(Cl)cc1Cl (stereo not given)
inactive: [9] | [11] | [7] | [2] | [12] | [3] | [6]
active: [10] 1.89 µM | NCBI gene 100848466 7.24 µM | [5] 25 µM | [13] 72.5 µM | [14] 75.8 µM

COC(=O)N(C(=O)N1CO[C@@]2(C(=O)OC)Cc3cc(Cl)ccc3C2=N1)c1ccc(OC(F)(F)F)cc1
inactive: [1] | [5] | [2] | [3] | [6] | [13] | [14]

COCC(C)N(C(=O)CCl)c1c(C)csc1C (stereo not given)
inactive: [2] | [3] | [6]
active: [1] 2.95 µM

C=CCOC(=O)C(C)(C)OC(=O)c1cc(-n2c(=O)cc(C(F)(F)F)n(C)c2=O)ccc1Cl
inactive: [2] | [6]

Cc1ccc(N=CN(C)C=Nc2ccc(C)cc2C)c(C)c1
inactive: [2] | [3]

CCOc1nc(C(Cl)(Cl)Cl)ns1
inactive: [2] | [3] | [6] | [15]

Cc1cnc(C2=NC(C)(C(C)C)C(=O)N2)c(C(=O)O)c1 (stereo not given)
inactive: [2] | [3] | [6] | [13] | [14]

CCCC(=NOCC)C1=C(O)CC(CC(C)SCC)CC1=O (stereo not given)
inactive: [2] | [6] | [15]

CS(=O)(=O)c1cc(C(F)(F)F)ccc1C(=O)c1cnoc1C1CC1
inactive: [7] | [2] | [3] | [6]

COP(=O)(OC)O/C(C)=C/C(=O)N(C)C
inactive: [2] | [3] | [6]

O=C(O)c1c(Cl)ccc2cc(Cl)cnc12
inactive: [2] | [3] | [6]

CCC(C)n1c(=O)[nH]c(C)c(Br)c1=O (stereo not given)
inactive: [4] | [2] | [3] | [6]

C=C(C)CN(CC)c1c([N+](=O)[O-])cc(C(F)(F)F)cc1[N+](=O)[O-]
inactive: [4] | [5] | [2] | [3]
active: [6] 50 µM

CN=C=S
inactive: [4] | [7] | [2] | [3]

CS(=O)(=O)c1ccc(C(=O)C2C(=O)CCCC2=O)c([N+](=O)[O-])c1
inactive: [2] | [3] | [6]
active: [5] 17.6 µM

Nc1c(Cl)c(F)nc(OCC(=O)O)c1Cl
inactive: [2] | [3] | [6] | [13] | [14]

COC(=O)NS(=O)(=O)c1ccc(N)cc1
inactive: [4] | [2] | [6] | [15]

Cc1cc(C)nc(Nc2ccccc2)n1
inactive: [2] | [3]

CCSC(=O)N1CCCCCC1
inactive: [8] | [2] | [3] | [6]

CC1(C)CCC(=Cc2ccc(Cl)cc2)C1(O)Cn1cncn1 (stereo not given)
active: [5] 0.672 µM | [13] 16.3 µM | [14] 15.5 µM
inactive: [2] | [3] | [6]

CC(C)C1(C)N=C(c2ncccc2C(=O)O)NC1=O (stereo not given)
inactive: [4] | [2] | [12] | [3]

CC(C)N1C(=O)c2ccccc2NS1(=O)=O
inactive: [2] | [3] | [15]

CCNC(=O)NC(=O)C(C#N)=NOC
inactive: [2] | [12] | [3]

Nc1c(Cl)c(Cl)nc(C(=O)O)c1Cl
inactive: [2] | [3] | [6]

CC1(C)CON(Cc2ccccc2Cl)C1=O
inactive: [2] | [3] | [6]

O=c1n(Cl)c(=O)n(Cl)c(=O)n1Cl
inactive: [7] | [2] | [3]

COc1cc(OC)nc(NC(=O)NS(=O)(=O)c2ncccc2OCC(F)(F)F)n1
inactive: [2] | [3] | [6]

CC(C)Nc1nc(Cl)nc(NC(C)C)n1
inactive: [2] | [6]

COC(=O)NC(=S)Nc1ccccc1NC(=S)NC(=O)OC
inactive: [2] | [3] | [6]

N#CN=C1SCCN1Cc1ccc(Cl)nc1
inactive: [2] | [3]

CC(C)N1C(=O)N(c2ccccc2)CSC1=NC(C)(C)C
inactive: [2] | [3] | [6] | [14]
active: [13] 62.9 µM

Clc1cccc(C(Cl)(Cl)Cl)n1
inactive: [2] | [3] | [6] | [13] | [14]

COc1cc(Cl)c(OC)cc1Cl
inactive: [2] | [3] | [6]

O=P(O)(O)CCCl
inactive: [2] | [3]

CCOc1nc(F)cc2nc(S(=O)(=O)Nc3c(Cl)cccc3Cl)nn12
inactive: [4] | [16] | [2] | [3] | [6]

CNC(=O)N(C)c1nnc(C(C)(C)C)s1
inactive: [2] | [3] | [6]

COCc1cnc(C2=NC(C)(C(C)C)C(=O)N2)c(C(=O)O)c1 (stereo not given)
inactive: [2] | [3] | [6] | [13] | [14]
active: [12] 30.3 µM

CCOc1cc(C(C)(C)C)ccc1C1COC(c2c(F)cccc2F)=N1 (stereo not given)
active: [13] 20.1 µM | [14] 20.4 µM
inactive: [4] | [2] | [6] | [15]

CN/C(=N\[N+](=O)[O-])NCc1cnc(Cl)s1
inactive: [2] | [3] | [6]
